In ChEMBL document CHEMBL4888484, “Replenishing the malaria drug discovery pipeline: Screening and hit evaluation of the MMV Hit Generation Library 1 (HGL1) against asexual blood stage Plasmodium falciparum ,using a nano luciferase reporter read-out” (2022):
Hit rate of the full screen: of about 150,000 compounds, about 540 (0.36%) showed an effect of 50% or more. The list comes from a sample in which strong results are over-represented; it also holds similar structures and randomly drawn compounds.

System: Plasmodium falciparum
Experiment: Primary screen in NF54 nanoGlo assay, in single point, at 2uM, 72h; a lower Z score goes with more inhibition
Format: functional, Erythrocyte
Conditions: timepoint 72 hour

Compound	% Inhibition	Z score
Cc1c2c(=O)n(-c3nc4ccccc4s3)n(Cc3ccc(F)cc3)c2cc(=O)n1CCCN1CCOCC1	32%	-3.58
CCc1nc2c(c(OC3CCN(C(=O)c4ccn(CC)n4)CC3)n1)CCOCC2	-11%	1.12
Cn1c(Cc2n[n+]3c(-c4ccccc4)cc(-c4ccccc4)nc3n2C)n[n+]2c(-c3ccccc3)cc(-c3ccccc3)nc12	95%	-10.43
C[C@H](NC(=O)c1ccco1)c1cc2c(cc1Br)OCCCO2	60%	0.9
CNC(=O)[C@@H]1C[C@@H](NCc2ccc(C(F)(F)F)cc2)CN1CC(c1ccccc1)c1ccccc1	2%	-0.22
COc1cc2c(cc1-c1nccn1Cc1noc(C(C)C)n1)OCO2	5%	-0.45
COc1cccc(Cn2c(=O)c3sccc3n(CC(=O)Nc3ccc(N(C)C)cc3)c2=O)c1	37%	-1.71
Cc1cc(=O)n(CC(=O)N2CCCC[C@@H]2CCc2ccccc2)nc1C	-18%	3.31
O=C(CCS(=O)(=O)c1ccccc1)N1CC[C@H](Oc2cc(C(F)(F)F)ccn2)C1	-6%	1.09
COc1ccc(-c2cc(N3CC[C@H](NC(=O)c4ccc(C)cc4)C3)[nH]n2)cc1	-10%	1.05
O=C(N[C@@H](Cn1nccn1)c1ccccc1)c1cc(-c2ccccc2)n[nH]1	-4%	0.69
COc1ccc(CCc2nc(NC(=O)c3nc(C)sc3C)n[nH]2)cc1OC	71%	-9.67
Cc1nnc(COc2cccc3c2OCCO3)s1	-12%	2.16
Cc1c(-c2cnn(C)c2)cc(C#N)n1C(F)F	-7%	1.32
CCOc1ccc(-[n+]2cc(-c3ccccc3)n3c2CCC3)cc1	68%	-6.48
Cc1cc(OC[C@@H](O)CNC(C)C)cc(C)c1Cl	-7%	1.4
Cc1nccc(NC(=O)N2C3CCC2CC(CCF)C3)n1 (stereo not given)	-5%	0.79
CC(C)(C)CCCC(=O)NCCn1cnnc1C1CC1	-7%	1.32
O=C(NC[C@H]1CCCN1c1ccccc1)c1ccccc1Br	-13%	2.53
C[C@H](Oc1ccccc1F)c1nnc2n1CCCC2	-9%	1.39
COc1ncnc2c1CN(C(=O)NCC1(Cc3ccccc3)CCC1)CC2	29%	1.68
CC[C@H](C)N1CC(=O)N(c2ccns2)C1=O	-14%	2.59
Cc1cc(C)c2nc(N3CCC(C(=O)NC4CCCCCC4)CC3)sc2c1	-8%	1.22
COc1ccc(CCc2nc(NC(=O)[C@H]3CC(=O)N(C)C3)n[nH]2)cc1OC	15%	-2.27
CCn1c(-c2cc(NC(=O)c3ccc4c(c3)OCO4)[nH]n2)cc2ccc(OC)cc21	52%	-0.45
CCC[N+]1(CC#C[C@@](O)(c2ccccc2)C(C)(CC)CC)CCCCC1	54%	-8.65
COc1ccc(-c2nc3c(cnn3C3CCN(C)CC3)[nH]2)cn1	-7%	0.9
COc1cccc(-c2nc(C)c(C(=O)NC[C@@H]3CCCN4CCCCC34)s2)c1 (stereo not given in full)	-1%	0.17
COc1ccc(-n2c(CN3CCCC3)n[nH]c2=O)c(C)c1	-9%	0.87
O=C(Cn1nnc2ccccc21)N(Cc1cccnc1)C1(C(=O)Nc2ccc3c(c2)OCO3)CCCCC1	36%	-0.52
